Inconclusive results are not listed. Active and inactive are the calls of the source.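 The calls were made as follows, unless noted: active = normalized viability below 100% at a tested concentration; inactive = the rest.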
Columns and labels:
[1] = growth inhibition of DIPG glioma cells, dose response, cell-based, SU-DIPG-XVII, MIPE5.0, CellTiter-Glo, qHTS (AID 1347060; cut-off not given, nearly all actives have AC50 up to about 26 µM;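 also: cells exposed to compound for 48 hours before viability readout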); settings: SU-DIPG-XVII viability, CellTiter-Glo ATP luminescence
[2] = growth inhibition of DIPG glioma cells, dose response, cell-based, SU-DIPG-XIII, MIPE5.0, CellTiter-Glo, qHTS (AID 1347064; cut-off not given, nearly all actives have AC50 up to about 23 µM;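 also: cells exposed to compound for 48 hours before the viability read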); settings: SU-DIPG-XIII viability, CellTiter-Glo ATP luminescence
[3] = viability loss in pontine glioma line – cell-based, SU-DIPG-XXV, MIPE5.0, CellTiter-Glo, qHTS, dose response (AID 1347065; cut-off not given, nearly all actives have AC50 up to about 26 µM;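 also: cells exposed to compound for 48 hours before ATP readout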); settings: CellTiter-Glo ATP luminescence
[4] = JHH-DIPG-1 glioma cell viability, MIPE5.0 library, CellTiter-Glo luminescence, qHTS (AID 1347067; cut-off not given, nearly all actives have AC50 up to about 26 µM;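 also: cells exposed to compound for 48 hours before readout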); settings: JHH-DIPG-1 glioma viability, CellTiter-Glo ATP luminescence
[5] = SU-DIPG-XXV glioma cell viability, MIPE5.0 library, qHTS (AID 1347068; cut-off not given, nearly all actives have IC50 up to about 30 µM;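 also: cells exposed to compound for 48 hours before viability readout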)
[6] = ovarian cancer cell viability with rucaparib, profiling panel, oncology-focused library, rucaparib conditional (AID 1508598); settings: patient-derived ovarian cancer cells, CellTiter-Glo viability, 144 h, stronger effect = lower value
[7] = sensitizers of A549 cells to miR-34 induction, primary screen, imaging, A549 dox-inducible miR-34, nuclei and caspase counts (AID 1347080;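 active = compounds whose cell count with miR-34 switched on is under 0.7 times the count with it off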); settings: A549 miR-34 inducible, Hoechst nuclei count, 48 h
[8] = survival rescue of mitochondrial mutant cells in low glucose, primary screen, MELAS cybrids, Rieske KO mouse fibroblasts, CellTiter-Glo (AID 1508586;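 active = mean z-score across replicates of 1.96 or higher in either the MELAS or the Rieske mutant cell line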;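 also: z relative to plate mean and SD of compound and empty wells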)
[9] = at 0.000305 µM, OCI-C5x cells, with rucaparib 10 µM, 100% = cells with rucaparib alone
[10] = at 0.000305 µM, OCI-C5x cells, without rucaparib
[11] = at 0.000305 µM, OCI-P5x cells, with rucaparib 20 µM, 100% = cells with rucaparib alone
[12] = at 0.000305 µM, OCI-P5x cells, without rucaparib
[13] = at 0.00122 µM, OCI-C5x cells, with rucaparib 10 µM, 100% = cells with rucaparib alone
[14] = at 0.00122 µM, OCI-C5x cells, without rucaparib
[15] = at 0.00122 µM, OCI-P5x cells, with rucaparib 20 µM, 100% = cells with rucaparib alone
[16] = at 0.00122 µM, OCI-P5x cells, without rucaparib
[17] = at 0.00488 µM, OCI-C5x cells, with rucaparib 10 µM, 100% = cells with rucaparib alone
[18] = at 0.00488 µM, OCI-C5x cells, without rucaparib
[19] = at 0.00488 µM, OCI-P5x cells, with rucaparib 20 µM, 100% = cells with rucaparib alone
[20] = at 0.00488 µM, OCI-P5x cells, without rucaparib
[21] = at 0.0195 µM, OCI-C5x cells, with rucaparib 10 µM, 100% = cells with rucaparib alone
[22] = at 0.0195 µM, OCI-C5x cells, without rucaparib
[23] = at 0.0195 µM, OCI-P5x cells, with rucaparib 20 µM, 100% = cells with rucaparib alone
[24] = at 0.0195 µM, OCI-P5x cells, without rucaparib
[25] = at 0.0781 µM, OCI-C5x cells, with rucaparib 10 µM, 100% = cells with rucaparib alone
[26] = at 0.0781 µM, OCI-C5x cells, without rucaparib
[27] = at 0.0781 µM, OCI-P5x cells, with rucaparib 20 µM, 100% = cells with rucaparib alone
[28] = at 0.0781 µM, OCI-P5x cells, without rucaparib
[29] = at 0.313 µM, OCI-C5x cells, with rucaparib 10 µM, 100% = cells with rucaparib alone
[30] = at 0.313 µM, OCI-C5x cells, without rucaparib
[31] = at 0.313 µM, OCI-P5x cells, with rucaparib 20 µM, 100% = cells with rucaparib alone
[32] = at 0.313 µM, OCI-P5x cells, without rucaparib
[33] = at 1.25 µM, OCI-C5x cells, with rucaparib 10 µM, 100% = cells with rucaparib alone
[34] = at 1.25 µM, OCI-C5x cells, without rucaparib
[35] = at 1.25 µM, OCI-P5x cells, with rucaparib 20 µM, 100% = cells with rucaparib alone
[36] = at 1.25 µM, OCI-P5x cells, without rucaparib
[37] = at 5 µM, OCI-C5x cells, with rucaparib 10 µM, 100% = cells with rucaparib alone
[38] = at 5 µM, OCI-C5x cells, without rucaparib
[39] = at 5 µM, OCI-P5x cells, with rucaparib 20 µM, 100% = cells with rucaparib alone
[40] = at 5 µM, OCI-P5x cells, without rucaparib

C#CC[C@H](c1nc2cc(Cl)ccc2c(=O)n1Nc1ccccc1)N(CCCN)C(=O)c1cccc(Cl)c1F
active: AC50 [1] 0.417 µM | AC50 [2] 4.68 µM | AC50 [3] 0.372 µM | AC50 [4] 0.742 µM | IC50 [5] 0.417 µM | viability [6, 12] 94.3% | viability [6, 16] 97.9% | viability [6, 20] 92.1% | viability [6, 23] 96.2% | viability [6, 24] 90.6% | viability [6, 25] 67.5% | viability [6, 26] 57.4% | viability [6, 27] 91.9% | viability [6, 28] 49.8% | viability [6, 29] 57% | viability [6, 30] 55% | viability [6, 31] 59.6% | viability [6, 32] 17.5% | viability [6, 33] 56.2% | viability [6, 34] 46.9% | viability [6, 35] 54.9% | viability [6, 36] 15.7% | viability [6, 37] 1.31% | viability [6, 38] 3.55% | viability [6, 39] 0.597% | viability [6, 40] 1.54%
inactive: viability [6, 9] 125% | viability [6, 10] 105% | viability [6, 11] 109% | viability [6, 13] 130% | viability [6, 14] 102% | viability [6, 15] 109% | viability [6, 17] 115% | viability [6, 18] 109% | viability [6, 19] 107% | viability [6, 21] 125% | viability [6, 22] 112%

C=CC(=O)Nc1cc(Nc2nccc(-c3cn(C)c4ccccc34)n2)c(OC)cc1N(C)CCN(C)C
2830: cell count ([7]; measured here: total cells without miR-34 induction)
inactive: fold change ([7]; stronger effect = lower value, cell number ratio, induced over uninduced) 0.975 | z-score ([8]; MELAS cybrid survival, CellTiter-Glo 48 h, stronger effect = higher value) -0.292 | viability [6, 9] 110% | viability [6, 10] 114% | viability [6, 13] 106% | viability [6, 14] 108% | viability [6, 15] 103% | viability [6, 16] 103% | viability [6, 17] 120% | viability [6, 18] 120% | viability [6, 19] 103% | viability [6, 20] 106% | viability [6, 21] 127% | viability [6, 22] 118% | viability [6, 23] 108% | viability [6, 24] 106% | viability [6, 25] 133% | viability [6, 26] 132% | viability [6, 27] 105% | viability [6, 28] 107% | viability [6, 29] 158% | viability [6, 30] 170% | viability [6, 31] 108% | viability [6, 32] 108% | viability [6, 33] 147% | viability [6, 34] 173%
2760: cell count ([7]; measured here: total cells with miR-34 induction, stronger effect = lower value)
0.432: fold change ([7]; measured here: relative caspase fold change +Dox/-Dox)
active: AC50 [1] 2.95 µM | AC50 [2] 7.42 µM | AC50 [3] 3.72 µM | AC50 [4] 2.63 µM | IC50 [5] 9.34 µM | viability [6, 11] 95.5% | viability [6, 12] 94.3% | viability [6, 35] 91.6% | viability [6, 36] 91.7% | viability [6, 37] 2.67% | viability [6, 38] 3.48% | viability [6, 39] 8.99% | viability [6, 40] 78.5%
1.23: z-score ([8]; Rieske KO mouse fibroblast survival, CellTiter-Glo 72 h)
